The structures appear in SMILES notation. The source made the active and inactive calls.

Assay [1] concerns the target Albumin (Bos taurus) (UniProt P02769). Description: bovine serum albumin binders on microarray, profiling panel, artefact control for SMM control protein annotation, biochemical, small-molecule microarray, Alexa647 label, 635/667 nm fluorescence (AID 1118).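 Also: score merges 667 nm emission intensity and signal-to-noise per printed compound spot.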 The following applies: BSA-A647 binding, fluorescence 635 nm, higher = more signal.
Assay [2] is described as follows: small-molecule microarray binders of probe aXIP, primary screen, biochemical, NeuroSMM set, 635/667 nm fluorescence (AID 1119).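 Also: probe is the protein aXip251-270 applied at 1 µg/mL to compound-printed slides; binding of probe to printed compounds measured as 667 nm fluorescence plus signal to noise.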 The following applies: higher = more signal, called active from +8 up or from −8 down.
Assay [3] is described as follows: small-molecule binders of probe aNOTCH3, primary screen, biochemical, small-molecule microarray, 635/667 nm fluorescence (AID 1120).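 Also: probe is a biotin-tagged antibody raised against NOTCH3 rather than NOTCH3 protein; score merges spot fluorescence near 667 nm with spot signal to noise.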 The settings on record: higher = more signal.
Assay [4] is described as follows: small-molecule binders of probe aNOTCH2, primary screen, biochemical, small-molecule microarray, 635/667 nm fluorescence (AID 1121).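 Also: score merges feature fluorescence read at 667 nm with its signal to noise.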 The following applies: higher = more signal.
For assay [5], the target named is Carbonic anhydrase 2 (Homo sapiens) (UniProt P00918). Nature of the assay: CAII small-molecule binders, profiling panel, biochemical, small-molecule microarray, Alexa647-labelled CAII (AID 1122). The settings on record: CAII-A647 binding fluorescence, higher = more signal.
A short description of assay [6]: COS7 lysate on small-molecule microarray, probe aHis, 635 nm (AID 1123).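 Also: z-score combines 667nm fluorescence intensity with signal-to-noise per printed compound spot.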 The following applies: COS7 cell lysate, fluorescence, higher = more signal.
Assay [7] in a line: compound binding in COS7 lysate, probe aLAP1, primary screen, cell lysate, small-molecule microarray (AID 1124).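 Also: lysate comes from COS7 cells expressing LAP1 and is applied at 0.3 µg/mL; score merges spot fluorescence near 667 nm with signal-to-noise over triplicate slides.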 The settings on record: probe aLAP1, fluorescence, higher = more signal.
Assay [8] relates to Sam68 (KHDRBS1). Description: Sam68 small-molecule binders, primary screen, biochemical, small-molecule microarray, 635 nm fluorescence (AID 1125).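 Also: score merges 667 nm channel intensity with signal to noise over triplicate slides.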 The following applies: small-molecule microarray binding, higher = more signal.
Assay [9] deals with Chordin-like protein 2 (CHRDL2). Description: CHRDL2 small-molecule binders, primary screen, biochemical, small-molecule microarray, 635 nm fluorescence (AID 1126).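 Also: printed compound slides probed with Chrdl2 protein at 4 µg/mL for 1 h at 4 C; score merges 667 nm emission intensity with signal to noise over three replicate slides.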 The following applies: small-molecule microarray binding, fluorescence 635 nm; higher = more signal.
Assay [10] concerns the target Concanavalin-A (Canavalia ensiformis) (UniProt P02866). Description: ConA small-molecule binders, primary screen, artefact control for SMM control protein annotation, biochemical, small-molecule microarray, Alexa647 label, 635 nm (AID 1127).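 Also: z combines 667 nm emission intensity with signal-to-noise across three replicate slides.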 The settings on record: ConA-A647 binding fluorescence, higher = more signal.

Albumin (Bos taurus), sequence (P02769 whole entry, looked up): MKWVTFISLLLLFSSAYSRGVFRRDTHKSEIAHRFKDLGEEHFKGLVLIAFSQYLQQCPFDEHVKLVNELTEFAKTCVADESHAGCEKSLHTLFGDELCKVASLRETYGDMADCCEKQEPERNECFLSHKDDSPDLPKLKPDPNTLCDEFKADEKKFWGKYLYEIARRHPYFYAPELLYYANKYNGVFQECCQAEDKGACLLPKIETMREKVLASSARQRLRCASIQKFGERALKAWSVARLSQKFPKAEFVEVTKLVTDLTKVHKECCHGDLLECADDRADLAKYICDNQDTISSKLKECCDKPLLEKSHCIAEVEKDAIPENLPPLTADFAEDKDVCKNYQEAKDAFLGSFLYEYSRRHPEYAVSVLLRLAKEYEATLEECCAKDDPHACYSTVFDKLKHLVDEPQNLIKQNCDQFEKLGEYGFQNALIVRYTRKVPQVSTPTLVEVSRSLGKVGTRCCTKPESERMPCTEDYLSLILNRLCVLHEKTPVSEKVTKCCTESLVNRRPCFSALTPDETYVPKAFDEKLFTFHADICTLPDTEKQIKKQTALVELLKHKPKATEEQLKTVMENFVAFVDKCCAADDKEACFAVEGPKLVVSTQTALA
Concanavalin-A (Canavalia ensiformis), sequence (P02866 whole entry, looked up): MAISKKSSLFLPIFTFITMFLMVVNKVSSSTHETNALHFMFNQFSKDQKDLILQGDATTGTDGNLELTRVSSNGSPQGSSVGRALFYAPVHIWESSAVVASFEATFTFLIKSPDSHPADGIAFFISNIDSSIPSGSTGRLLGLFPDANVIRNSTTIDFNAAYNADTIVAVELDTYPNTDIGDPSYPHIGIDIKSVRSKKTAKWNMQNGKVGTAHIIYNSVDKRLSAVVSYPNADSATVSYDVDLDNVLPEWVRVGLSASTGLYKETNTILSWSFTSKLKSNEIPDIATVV

With `C=CCC(OC(C)=O)[C@@H]1[C@@H](N(Cc2cccc3ccccc23)C(=O)c2ccc(-c3ccccc3)cc2)c2cc(OCCCO)ccc2N1C(=O)Cc1ccc2ccccc2c1` (stereo not given in full), the composite z-score in assay [1] is 0.364; in assay [3], 0.0276; in [4], -0.0809; in [5], 0.268; in assay [6] it was 0.376; in [7], 0.0109. The composite z-score in [8] is -0.518; in [9], 0.0624; in [10] it was -0.214. Also, the composite Z-score in [2] is -0.902 (inactive).
Take `CN(C)C(=O)[C@]1(Cc2ccccc2)N=C(c2ccc(OCCCO)cc2)O[C@@H]1c1ccccc1CN=[N+]=[N-]`: the composite z-score in assay [1] worked out at 0.981; in assay [3], 0.34; in [4] it was 0.0488; in assay [5] it was 0.582; in assay [6] it was 2.63; in [7] it was 0.407. In addition, the composite z-score is 1.31 in assay [8], -0.321 in assay [9] and 0.922 in assay [10]. The composite Z-score in assay [2] was 0.0333 (inactive).
Regarding `COc1ccc([Si](C)(C)[C@H]2[C@H](CC(=O)N3Cc4ccccc4C[C@H]3CO)O[C@@]3(C(=O)N(C)c4ccccc43)[C@@H]2C)cc1`, the composite z-score in assay [1] was 0.656; in assay [3], 0.163; in assay [4], -0.11; in [5] it was 0.686; in assay [6], 1.89; in [7] it was 0.941. The composite z-score turned out to be 1.28 in assay [8], 1.37 in [9] and 1.01 in [10]. In [2], the composite Z-score is 0.673 (inactive).
On to `COC(=O)[C@@]1(Cc2ccccc2)[C@H]2c3cc(C(=O)N(C)C)n(CCO)c3C[C@H]2CN1C(=O)c1ccccc1`, for which the composite z-score in assay [1] is 1.04; in [3], 0.0259; in [4], 0.19; in assay [5], 0.958; in [6], 3.13; in assay [7], 0.877. The values for the composite z-score in [8], in assay [9] and in [10] were 1.24, -1.44 and 1.2, respectively. Also, the composite Z-score in assay [2] is 0.335 (inactive).
For `O=C(N1CCOCC1)[C@@]1(Cc2ccccc2)COC(c2ccc(OCCCO)cc2)=N1`, the composite z-score in assay [1] worked out at 1; in assay [3], 0.14; in assay [4] it was 0.245; in assay [5], 0.769; in assay [6] it was 2.7; in assay [7] it was 0.872. In addition, the composite z-score is 1.19 in [8], -0.354 in [9] and 0.578 in [10]. Besides, in [2], the composite Z-score is -0.0252 (inactive).
In the case of `CCCC[C@H]1C[C@@H]1[C@@H]1N(C(C)=O)[C@H](c2cccc(OC)c2)CC12CC2`, the composite z-score in assay [1] was determined as 0.219; in assay [3], 0.0026; in assay [4], 0.0112; in assay [5], 0.202; in [6], 0.808; in [7], 0.603. Further, the composite z-score in assay [8] is -0.658; in assay [9], -1; in [10] it was -0.745. The composite Z-score in assay [2] was 0.797 (inactive).
For `N#Cc1ccc(C(O)C2C=CC3C(=O)NC(=O)C3N2Nc2ccc(Cl)cc2Cl)cc1` (stereo not given), the composite z-score was 0.956 in assay [1]; 0.112 in [3]; 0.132 in assay [4]; 0.651 in [5]; 2.94 in [6]; 1.48 in [7]. Besides, the composite z-score in [8] is -0.0258; in assay [9], -0.581; in assay [10], 0.489. For the same compound, the composite Z-score in [2] was 0.868 (inactive).
For `CC(C)=CCCC=C(C)C(O)C1C=CC2C(=O)N(c3ccccc3)C(=O)C2N1Nc1ccc(C#N)cc1` (stereo not given), the composite z-score is 0.976 in assay [1]; 0.518 in assay [3]; -0.157 in assay [4]; 0.596 in [5]; 2.34 in assay [6]; 1.54 in assay [7]. Also, the composite z-score in assay [8] came to 1.03; in assay [9], 0.173; in [10], 1.11. In addition, the composite Z-score in assay [2] was -0.213 (inactive).
For the compound `CC(C)N1C(=O)c2ccccc2[C@@H](C(=O)NCC(F)(F)F)[C@@H]1c1ccc(CO)cc1`, the composite z-score was -0.826 in [1]; -0.1 in assay [3]; -0.07 in assay [4]; 0.587 in assay [5]; 0.425 in assay [6]; -0.282 in assay [7]. The composite z-score was -0.28 in [8], -0.474 in assay [9] and 0.104 in assay [10]. For the same compound, the composite Z-score in assay [2] was 0.492 (inactive).
For `COc1ccc([Si](C)(C)[C@@H]2[C@@H](CC(=O)N(CCO)Cc3ccccc3)O[C@]3(C(=O)N(Cc4ccc(I)cc4)c4ccccc43)[C@H]2C)cc1`, the composite z-score in [1] is -0.596; in [3] it was 0.456; in assay [4], 0.02; in assay [5], 0.414; in [6], 0.568; in assay [7], 0.965. In addition, the composite z-score in [8] worked out at 0.793; in assay [9], 1.36; in assay [10] it was 0.817. Moreover, the composite Z-score in assay [2] is 0.317 (inactive).
Turning to `CN1C(=O)C2C(C3CC3)C=C3CN(Cc4cccc(Cl)c4)[C@@H]([C@@H](O)Cc4ccccc4)C3C2C1=O` (stereo not given in full), the composite z-score in [1] was 0.363; in [3] it was 0.147; in assay [4], -0.104; in assay [5], 0.225; in assay [6], 1.17; in assay [7], -0.0531. For the same compound, the composite z-score is 1.3 in assay [8], 0.231 in assay [9] and 1.06 in [10]. The composite Z-score in assay [2] is 0.996 (inactive).
As for `COC(=O)[C@@]1(Cc2ccccc2)[C@H]2c3cc(C(=O)N(C)C)n(Cc4ccc(S(C)(=O)=O)cc4)c3C[C@H]2CN1C(=O)c1ccccc1`, the composite z-score in assay [1] amounted to 1.13; in assay [3], 0.364; in [4], 0.199; in assay [5], 0.647; in [6], 2.9; in assay [7], 0.722. Further, the composite z-score is 0.296 in [8], -0.755 in [9] and 1.08 in [10]. Further, the composite Z-score in [2] was -0.368 (inactive).
On to `COCCOC(=O)N1C(=O)[C@@]2(c3cc(C#CCNC(N)=O)ccc31)[C@H](C(=O)Nc1nc3ccccc3s1)[C@H]1C(=O)O[C@H](c3ccccc3)[C@H](c3ccccc3)N1[C@@H]2c1ccccc1OCCO`, for which the composite z-score in assay [1] was 0.074; in assay [3], 0.0306; in assay [4], -0.0432; in [5] it was 0.47; in assay [6], 1.17; in assay [7] it was 0.151. The values for the composite z-score in assay [8], in [9] and in [10] were 0.975, 1.23 and 1.04, respectively. Also, in [2], the composite Z-score is -0.523 (inactive).
For `O=C1C2C=CC(C(O)c3cccs3)N(Nc3ccc([N+](=O)[O-])cc3)C2C(=O)N1c1ccccc1` (stereo not given), the composite z-score in assay [1] is 0.523; in assay [3], 0.0105; in assay [4], -0.0694; in assay [5] it was 0.759; in [6] it was 2.08; in assay [7] it was 0.218. Moreover, the composite z-score in [8] came to 0.909; in assay [9], 0.0721; in assay [10] it was 0.585. In addition, the composite Z-score in assay [2] was -0.506 (inactive).
On to `C=C(COC)/C(=C/C[C@@H](OC(C)=O)c1ccccc1OCCO)c1cnc2ccccc2c1`, for which the composite z-score in [1] is -0.209; in assay [3], 0.199; in assay [4] it was -0.084; in [5], 0.776; in assay [6] it was 1.09; in assay [7] it was 0.542. The composite z-score in assay [8] is 1.17; in assay [9], 0.765; in [10], 0.995. Moreover, in [2], the composite Z-score was 0.72 (inactive).
